# Measurements as given in PubChem BioAssay (NCATS).
# Several values for one entry are separate records, joined by “and”; a condition that tells them apart may be missing. Equal entries are not always repeated. Records with an inconclusive call do not appear. Activity calls are given as the source filed them. Unless noted, calls come from the whole dose curve; as a rule, active = well fitted curve in either direction with a large enough effect (not every such curve was filed as active); inconclusive = small, poorly fitted or top-dose-only effect, or another doubt; inactive = flat fitted curve, though single readings scatter.
# How the values were obtained:
# [1] = AP1 Signaling Pathway (AID 357); details: ME-180 AP-1-bla reporter, EGF-induced, beta-lactamase ratio, 5 h;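 note: ME-180 reporter cells stimulated with EGF at its EC50 level; % is set by controls: 0 for no effect and ±100 for the full control effect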
# How it was run: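 Beta-lactamase reporter under AP-1 response element, ME-180 background. Stimulus: EC50 EGF. Compound exposure 5 h, 37 °C. Detection: CCF4, 2.5 h RT, 460/530 nm. Values: AC50 from titration.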
# [2] = target: Cytochrome P450 1A2 (Homo sapiens) (UniProt P05177); test: p450-cyp1a2 (AID 410; calls by dose curve; note: potency is the fitted concentration of half-maximal effect;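 for activity change, negative = inhibition: -100% = full effect of reference inhibitor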); details: recombinant CYP1A2, luciferin-ME demethylation, luminescence; series mostly up to 57 µM
# Cytochrome P450 1A2 (Homo sapiens), sequence (P05177 whole entry, looked up): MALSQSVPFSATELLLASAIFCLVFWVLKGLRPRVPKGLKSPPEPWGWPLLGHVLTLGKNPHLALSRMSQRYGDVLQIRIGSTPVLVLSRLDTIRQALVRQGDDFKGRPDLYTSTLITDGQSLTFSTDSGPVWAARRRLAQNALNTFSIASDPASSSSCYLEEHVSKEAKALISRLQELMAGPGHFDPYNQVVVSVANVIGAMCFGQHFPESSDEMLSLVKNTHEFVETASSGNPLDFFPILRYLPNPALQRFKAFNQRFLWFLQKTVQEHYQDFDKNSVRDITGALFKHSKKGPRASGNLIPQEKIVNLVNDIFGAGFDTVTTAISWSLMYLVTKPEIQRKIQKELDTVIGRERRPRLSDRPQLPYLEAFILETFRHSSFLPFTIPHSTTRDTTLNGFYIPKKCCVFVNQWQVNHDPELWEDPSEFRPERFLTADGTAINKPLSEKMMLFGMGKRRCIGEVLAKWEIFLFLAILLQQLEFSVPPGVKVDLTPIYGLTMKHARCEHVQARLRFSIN
# How it was run: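 20nM CYP1A2, 100uM Luciferin-ME (=Km), 100mM KPO4; cpd 10 min RT; +NADPH regen, 60 min RT; stop/detect 20 min; luminescence. Normalized to furafylline 57 uM = full inhibition.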
# [3] = NFAT Signaling Pathway (AID 444); details: Jurkat NFAT-bla M1, carbachol, beta-lactamase ratio, 5 h;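 note: carbachol stimulus at about its EC50 of 1 µM final; % is set by controls: 0 for no effect and ±100 for the full control effect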
# How it was run: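 Jurkat cells carrying an NFAT-driven β-lactamase reporter and co-transfected muscarinic M1 receptor were treated with compound plus carbachol (1 uM final, an EC50 level) for 5 h at 37 °C. CCF4 loading followed for 1 h at RT; 460/530 nm ratio gave %activity.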
# [4] = Stat Signaling Pathway (AID 446); details: ME-180 (cervical carcinoma) SIE beta-lactamase reporter, IL-6 stimulated, 5 h;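 note: ME-180 cervical cancer cells given 40 pM IL-6 alongside compound; SIE-controlled beta-lactamase reporter measured as 460/530 nm FRET emission ratio; % is set by controls: 0 for no effect and ±100 for the full control effect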
# How it was run: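 Overnight-plated ME-180 cells bearing a STAT Inducible Element beta-lactamase reporter; 5 h co-exposure to compound and 40 pM IL-6; values normalized to 300 pM IL-6 and 125 nM JAK inhibitor controls.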
# [5] = target: Glucocorticoid receptor (Homo sapiens) (UniProt P04150); test: GR-GFP Redistribution (AID 450;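 active = compounds whose dose series gives a full or clear partial fitted curve of increased nuclear translocation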; note: potency is the fitted concentration of half-maximal effect); details: U2OS GR-GFP nuclear translocation, laser cytometry, 2 h
# Glucocorticoid receptor (Homo sapiens), sequence (P04150 whole entry, looked up, the tested form may be a part): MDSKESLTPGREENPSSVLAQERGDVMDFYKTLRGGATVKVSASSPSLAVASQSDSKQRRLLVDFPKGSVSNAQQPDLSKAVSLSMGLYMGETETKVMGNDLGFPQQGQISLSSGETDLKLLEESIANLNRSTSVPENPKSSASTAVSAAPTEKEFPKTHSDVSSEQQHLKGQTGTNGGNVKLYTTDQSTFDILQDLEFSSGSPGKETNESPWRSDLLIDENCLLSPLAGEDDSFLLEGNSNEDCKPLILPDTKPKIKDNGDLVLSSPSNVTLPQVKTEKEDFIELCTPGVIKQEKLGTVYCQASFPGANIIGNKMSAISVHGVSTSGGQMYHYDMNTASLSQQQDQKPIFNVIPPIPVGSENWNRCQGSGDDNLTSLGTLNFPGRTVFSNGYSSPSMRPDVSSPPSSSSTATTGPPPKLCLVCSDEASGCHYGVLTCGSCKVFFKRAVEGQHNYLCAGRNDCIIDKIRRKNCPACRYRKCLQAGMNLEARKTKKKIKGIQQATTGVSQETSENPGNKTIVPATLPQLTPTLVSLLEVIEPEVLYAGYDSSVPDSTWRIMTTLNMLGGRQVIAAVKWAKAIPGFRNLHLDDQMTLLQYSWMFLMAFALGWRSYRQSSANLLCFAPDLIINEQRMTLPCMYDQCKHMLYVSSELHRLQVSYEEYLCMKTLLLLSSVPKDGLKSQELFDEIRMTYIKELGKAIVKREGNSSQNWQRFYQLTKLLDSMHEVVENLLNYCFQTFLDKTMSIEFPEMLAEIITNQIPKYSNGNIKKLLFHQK
# [6] = target: Glucocorticoid receptor (Homo sapiens) (UniProt P04150); test: GR-EFC Redistribution (AID 451; calls by dose curve; note: potency is the fitted concentration of half-maximal effect); details: CHO-K1 GR-EFC translocation, beta-gal luminescence, 2 h
# How it was run: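 CHO-K1 cells stably expressing nuclear-localized β-gal enzyme acceptor and GR fused C-terminally to the enzyme donor fragment; ligand-driven nuclear translocation restores β-gal by complementation. Compounds titrated up to 46 uM final, 2 h at 37 °C; luminescence read.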
# [7] = target: Mitogen-activated protein kinase 10 (Mus musculus) (UniProt Q61831); test: JNK3 AlphaScreen Assay (AID 530); details: JNK3 lysate, c-Jun phosphorylation; series mostly up to 57.1 µM;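 note: kinase came from lysate of stimulated human HepG2 cells; signal reports phosphorylation of biotinylated GST-cJun 1-79 at Ser73 with 10 µM ATP; % is set by controls: 0 for no effect and ±100 for the full control effect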
# How it was run: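 Biotinylated GST-cJun(1-79) served as substrate for JNK3 in HepG2 lysates stimulated with IL-1beta and TNF-alpha. ATP was 10 uM final, pH 7.6. Ser73 phosphorylation was quantified by AlphaScreen (680 nm excitation).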
# [8] = target: 3',5'-cyclic-AMP phosphodiesterase 4B (Homo sapiens) (UniProt Q07343); test: qHTS Assay for Inhibitors of PDE-IV (AID 607; active = well fitted activation curve with a large enough effect in the main read-out, with a control signal flat, not every such curve was filed as active; note: % of control where 0% means no effect); details: HEK293 ACTOne CNG channel cells, membrane potential fluorescence; series mostly up to 22.9 µM
# 3',5'-cyclic-AMP phosphodiesterase 4B (Homo sapiens), sequence (Q07343 whole entry, looked up): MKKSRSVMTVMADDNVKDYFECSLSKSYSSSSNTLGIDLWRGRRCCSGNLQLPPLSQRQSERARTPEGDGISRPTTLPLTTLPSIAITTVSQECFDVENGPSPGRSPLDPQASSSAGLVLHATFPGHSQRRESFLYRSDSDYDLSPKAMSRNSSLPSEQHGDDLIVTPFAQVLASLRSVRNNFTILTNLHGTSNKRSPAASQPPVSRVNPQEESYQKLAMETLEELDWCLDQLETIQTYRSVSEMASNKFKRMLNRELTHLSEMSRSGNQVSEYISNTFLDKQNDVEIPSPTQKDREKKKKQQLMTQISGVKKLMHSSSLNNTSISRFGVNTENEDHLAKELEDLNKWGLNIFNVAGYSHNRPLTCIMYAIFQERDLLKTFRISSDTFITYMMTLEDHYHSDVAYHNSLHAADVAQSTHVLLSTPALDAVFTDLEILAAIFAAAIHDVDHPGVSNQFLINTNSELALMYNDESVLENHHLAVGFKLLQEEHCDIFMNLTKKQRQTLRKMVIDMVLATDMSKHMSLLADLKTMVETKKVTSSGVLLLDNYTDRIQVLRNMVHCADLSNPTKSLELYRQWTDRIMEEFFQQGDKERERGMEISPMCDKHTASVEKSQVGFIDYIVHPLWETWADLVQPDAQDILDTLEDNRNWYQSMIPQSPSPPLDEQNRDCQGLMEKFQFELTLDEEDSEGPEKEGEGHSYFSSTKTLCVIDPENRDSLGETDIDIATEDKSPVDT
# How it was run: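 Live HEK293 cells with a modified cyclic nucleotide-gated (CNG) channel report intracellular cAMP via membrane-potential dye fluorescence (ex 535/em 590 nm). Endogenous PDE-IV was targeted. Compounds were tested at up to 22.9 uM final; RO 20-1724 100 uM served as control.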
# [9] = target: Cytochrome P450 2D6 (Homo sapiens) (UniProt P10635); test: qHTS Assay for Inhibitors and Substrates of Cytochrome P450 2D6 (AID 891; active = well fitted curve in the direction sought with a large enough effect; an effect the other way counts as inactive or inconclusive;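 note: luciferin methyl ether substrate demethylated by CYP2D6 with NADPH regeneration; % is set by controls: 0 for no effect and ±100 for the full control effect; nearly all actives have a fitted effect of over 60% in size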); details: recombinant CYP2D6, luciferin-ME EGE luminescence; series mostly up to 57.1 µM
# Cytochrome P450 2D6 (Homo sapiens), sequence (P10635 whole entry, looked up): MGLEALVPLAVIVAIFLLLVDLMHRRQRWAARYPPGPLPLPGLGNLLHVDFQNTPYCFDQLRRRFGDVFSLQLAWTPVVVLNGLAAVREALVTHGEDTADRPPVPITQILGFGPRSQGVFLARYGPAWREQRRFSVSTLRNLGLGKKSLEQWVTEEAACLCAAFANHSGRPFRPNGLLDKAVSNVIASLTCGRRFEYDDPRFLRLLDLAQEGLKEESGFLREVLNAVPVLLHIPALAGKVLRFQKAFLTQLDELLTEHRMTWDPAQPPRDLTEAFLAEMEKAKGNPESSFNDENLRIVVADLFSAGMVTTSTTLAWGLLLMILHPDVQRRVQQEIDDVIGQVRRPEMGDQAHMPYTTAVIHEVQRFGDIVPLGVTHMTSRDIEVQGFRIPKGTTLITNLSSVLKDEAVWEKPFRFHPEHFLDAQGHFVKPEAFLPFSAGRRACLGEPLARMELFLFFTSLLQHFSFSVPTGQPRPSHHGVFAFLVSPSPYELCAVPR
# How it was run: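 Luminescent read-out of luciferin formed by 5 nM human CYP2D6 demethylating 30 uM Luciferin-ME EGE (Km level) over 60 min at room temperature after NADPH regeneration addition. Data normalized to full inhibition by 1.43 uM quinidine.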
# [10] = qHTS Assay for Lipid Storage Modulators (AID 1519; calls by dose curve); details: Drosophila S3 cells, BODIPY lipid droplet/cell ratio, laser cytometry, cells loaded with oleic acid; for activity change, negative = inhibition: at 25.7 µM (top of the series)
# How it was run: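 Cells seeded at 5,000 per well were treated with compounds over a concentration series and loaded with oleic acid (400 uM, as added). Lipid droplet fluorescence (488 nm excitation, 500-530 nm channel) was read by laser-scanning cytometry and normalized to 20 uM Triacsin C.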
# [11] = target: ATP-dependent 6-phosphofructokinase (Trypanosoma brucei brucei) (UniProt O15648); test: qHTS Assay to Find Inhibitors of T. brucei phosphofructokinase: hit validation (AID 492961; active = well fitted curve in the direction sought with a large enough effect; an effect the other way counts as inactive or inconclusive); details: T. brucei PFK, ADP-Glo luminescence; series mostly up to 24.3 µM
# ATP-dependent 6-phosphofructokinase (Trypanosoma brucei brucei), sequence (O15648 whole entry, looked up): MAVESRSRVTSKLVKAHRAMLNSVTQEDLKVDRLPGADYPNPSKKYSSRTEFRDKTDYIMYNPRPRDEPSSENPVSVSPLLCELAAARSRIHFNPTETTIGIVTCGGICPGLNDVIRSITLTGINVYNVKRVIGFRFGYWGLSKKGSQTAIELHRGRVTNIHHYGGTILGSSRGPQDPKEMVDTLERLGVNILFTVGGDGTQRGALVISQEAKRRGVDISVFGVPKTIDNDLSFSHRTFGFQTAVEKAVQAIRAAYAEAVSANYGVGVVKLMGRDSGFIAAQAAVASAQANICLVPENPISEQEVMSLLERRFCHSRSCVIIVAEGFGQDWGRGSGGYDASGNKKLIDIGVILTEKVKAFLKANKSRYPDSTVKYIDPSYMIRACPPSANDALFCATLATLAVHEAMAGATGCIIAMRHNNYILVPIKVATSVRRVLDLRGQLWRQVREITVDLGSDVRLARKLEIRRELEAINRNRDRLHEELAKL
# How it was run: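 PFK 1.25 nM, F6P 0.5 mM, ATP 0.1 mM, MgCl2 5 mM, 0.1 M TEA pH 8.0, Tween20 0.01%, BSA 0.1%; 45 min RT. ADP-Glo two-step detection, luminescence. qHTS titration; curve fitting with curve-class categorization.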
# [12] = target: Ubiquitin carboxyl-terminal hydrolase 1 (Homo sapiens) (UniProt O94782); test: Inhibitors of USP1/UAF1: Pilot qHTS (AID 504865; active = well fitted curve in the direction sought with a large enough effect; an effect the other way counts as inactive or inconclusive;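 note: rhodamine fluorescence freed from ubiquitin-rhodamine substrate followed over time; top concentration of the series differs between compounds; % is set by controls: 0 for no effect and ±100 for the full control effect; nearly all actives have a fitted effect of over 35% in size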); details: purified USP1/UAF1, Ub-rhodamine cleavage fluorescence; series mostly up to 54.9 µM
# Ubiquitin carboxyl-terminal hydrolase 1 (Homo sapiens), sequence (O94782 whole entry, looked up): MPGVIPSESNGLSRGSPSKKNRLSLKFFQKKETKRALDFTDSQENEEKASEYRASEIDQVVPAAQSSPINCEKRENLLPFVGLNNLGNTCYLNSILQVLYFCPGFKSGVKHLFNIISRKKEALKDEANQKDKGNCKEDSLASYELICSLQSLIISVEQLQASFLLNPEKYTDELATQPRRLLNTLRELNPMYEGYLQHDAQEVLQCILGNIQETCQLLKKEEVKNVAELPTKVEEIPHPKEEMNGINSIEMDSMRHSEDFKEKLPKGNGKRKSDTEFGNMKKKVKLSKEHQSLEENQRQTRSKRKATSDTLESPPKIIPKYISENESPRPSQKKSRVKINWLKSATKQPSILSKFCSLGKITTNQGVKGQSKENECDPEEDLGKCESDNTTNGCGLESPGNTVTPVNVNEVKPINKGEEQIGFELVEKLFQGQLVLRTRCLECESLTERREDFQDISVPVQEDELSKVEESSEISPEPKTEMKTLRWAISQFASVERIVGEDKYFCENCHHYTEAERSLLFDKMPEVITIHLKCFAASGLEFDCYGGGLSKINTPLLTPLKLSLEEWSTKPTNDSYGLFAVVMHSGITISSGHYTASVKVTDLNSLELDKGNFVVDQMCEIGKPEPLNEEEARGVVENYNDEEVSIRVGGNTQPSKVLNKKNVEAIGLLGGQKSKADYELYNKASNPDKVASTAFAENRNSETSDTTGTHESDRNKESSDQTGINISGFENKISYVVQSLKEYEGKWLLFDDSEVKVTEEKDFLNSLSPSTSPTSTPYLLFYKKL
# How it was run: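 USP1/UAF1 complex at 1 nM preincubated 15 min at room temperature with compound, then Ub-Rho substrate added at 150 nM final. Fluorescence (480/540 nm) read kinetically in 50 mM HEPES pH 7.8, 0.5 mM EDTA, 1 mM TCEP, 0.1 mg/ml BSA, 0.01% Tween-20.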
# [13] = qHTS profiling for inhibitors of Plasmodium falciparum proliferation (AID 504749; active = well fitted curve in the direction sought with a large enough effect; an effect the other way counts as inactive or inconclusive;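 note: 0% = DMSO vehicle and full inhibition = artemisinin control; nearly all actives have a fitted effect of over 60% in size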); details: P. falciparum in erythrocytes, SYBR Green DNA, 72 h, at 28.7 µM (top of the series)
# How it was run: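 Fluorescence of SYBR Green-bound parasite DNA, read at 485/535 nm, served as the growth measure. Infected erythrocytes were cultured with compound 72 h; artemisinin (0.29 uM) and DMSO wells defined the normalization range.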
# [14] = target: Cytochrome P450 3A4 (Homo sapiens) (UniProt P08684); test: qHTS Assay for Activators of Cytochrome P450 3A4 (AID 885; active = well fitted curve in the direction sought with a large enough effect; an effect the other way counts as inactive or inconclusive; note: nearly all actives have a fitted effect of over 65% in size); details: recombinant CYP3A4, Luciferin-PPXE luminescence, 60 min; series mostly up to 57.1 µM
# Cytochrome P450 3A4 (Homo sapiens), sequence (P08684 whole entry, looked up): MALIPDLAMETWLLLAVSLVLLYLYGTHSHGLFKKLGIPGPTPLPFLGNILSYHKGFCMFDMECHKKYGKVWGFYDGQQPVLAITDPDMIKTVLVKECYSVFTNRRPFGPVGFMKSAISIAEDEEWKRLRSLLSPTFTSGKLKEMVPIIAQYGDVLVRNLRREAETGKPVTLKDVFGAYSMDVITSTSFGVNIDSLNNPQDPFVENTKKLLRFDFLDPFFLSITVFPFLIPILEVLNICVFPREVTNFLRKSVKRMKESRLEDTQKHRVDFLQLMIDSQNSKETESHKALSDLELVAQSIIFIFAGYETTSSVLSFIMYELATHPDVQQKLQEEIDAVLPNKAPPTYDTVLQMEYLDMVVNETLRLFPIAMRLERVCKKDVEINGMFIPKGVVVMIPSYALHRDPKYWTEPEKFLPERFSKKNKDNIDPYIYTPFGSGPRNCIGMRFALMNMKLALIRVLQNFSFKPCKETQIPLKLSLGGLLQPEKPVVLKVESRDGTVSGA
# How it was run: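 Using 20nM recombinant human CYP3A4 in potassium phosphate (200mM), substrate Luciferin-PPXE at 25uM, luminescent luciferin detection followed a 60-min RT NADPH reaction; data scaled to 57 uM ketoconazole.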
# [15] = target: Cytochrome P450 2C19 (Homo sapiens) (UniProt P33261); test: qHTS Assay for Inhibitors and Substrates of Cytochrome P450 2C19 (AID 899; active = well fitted curve in the direction sought with a large enough effect; an effect the other way counts as inactive or inconclusive; note: % is set by controls: 0 for no effect and ±100 for the full control effect; nearly all actives have a fitted effect of over 60% in size); details: recombinant CYP2C19, luciferin-H EGE luminescence; series mostly up to 57.1 µM
# Cytochrome P450 2C19 (Homo sapiens), sequence (P33261 whole entry, looked up): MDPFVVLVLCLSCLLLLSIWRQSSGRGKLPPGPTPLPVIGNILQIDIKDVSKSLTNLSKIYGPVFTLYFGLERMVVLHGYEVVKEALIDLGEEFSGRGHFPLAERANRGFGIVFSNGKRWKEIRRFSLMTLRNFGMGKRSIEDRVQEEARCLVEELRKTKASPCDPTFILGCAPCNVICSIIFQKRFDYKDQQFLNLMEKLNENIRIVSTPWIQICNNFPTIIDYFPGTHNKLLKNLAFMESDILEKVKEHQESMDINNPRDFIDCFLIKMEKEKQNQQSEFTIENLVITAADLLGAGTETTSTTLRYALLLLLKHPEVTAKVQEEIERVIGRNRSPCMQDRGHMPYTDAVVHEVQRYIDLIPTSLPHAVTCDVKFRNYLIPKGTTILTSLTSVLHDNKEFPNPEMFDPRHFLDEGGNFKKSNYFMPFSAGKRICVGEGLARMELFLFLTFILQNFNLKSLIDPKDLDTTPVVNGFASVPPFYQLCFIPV
# How it was run: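 Human CYP2C19 (5nM) with Luciferin-H EGE at 10uM (its KM) in 50mM KPO4 was preincubated with compound for 10 min at 37C. NADPH regeneration started a 60 min 37C reaction. Luciferin was read by luminescence, normalized to 57uM ketoconazole.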
# [16] = Confirmation and Secondary Assay for Modulators of Hemoglobin Beta Chain Splicing at IVS2 654 locus (AID 910; active = well fitted curve in the direction sought with a large enough effect; an effect the other way counts as inactive or inconclusive;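 note: per-well total GFP intensity by laser scanning cytometry after 2-day treatment; % of control where 0% means no effect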); details: HeLa EGFP-654 splicing reporter, GFP fluorescence, 48 h; series mostly up to 38.3 µM
# How it was run: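 HeLa cells stably carrying EGFP interrupted by mutant beta-globin IVS2-654 intron (CMV-driven) were treated with compound for 2 days at 37C; corrected splicing was scored as total peak GFP intensity per well (488 nm excitation, 500-520 nm emission).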
# [17] = Confirmation and Secondary Assay for Modulators of Hemoglobin Beta Chain Splicing at IVS2 705 locus (AID 930; active = well fitted curve in the direction sought with a large enough effect; an effect the other way counts as inactive or inconclusive;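 note: HeLa cells stably expressing the EGFP-705 splicing reporter; % of control where 0% means no effect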); details: HeLa EGFP-705 splicing reporter, GFP fluorescence, 48 h; series mostly up to 38.3 µM
# How it was run: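 HeLa cells stably carrying EGFP interrupted by mutant beta-globin IVS2-705 intron (CMV-driven) were seeded at 500 cells/well, treated next day with compound for 2 days at 37C; corrected splicing restores EGFP, read as total peak GFP intensity per well.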
# [18] = measured here: cell count channel max response
# [19] = measured here: lipid channel max response
smiles,measurement,setting,value
O=C(C1CCCCC1)N1CC(=O)N2CCc3ccccc3[C@@H]2C1,"activity change, negative = inhibition",[1]; at 17.2 µM (top of the series),6.31% (inactive)
same,"activity change, negative = inhibition",[1]; at 38 µM (top of the series),-5.21% (inactive)
same,Potency,[2],12.6 µM (active) and 10 µM (active)
same,"activity change, negative = inhibition",[3]; at 17.2 µM (top of the series),3.18% (inactive)
same,"activity change, negative = inhibition",[3]; at 38 µM (top of the series),-8.74% (inactive)
same,"activity, negative = inhibition",[4]; at 17.2 µM (top of the series),-1.88% (inactive)
same,"activity, negative = inhibition",[4]; at 38 µM (top of the series),-0.96% (inactive)
same,Potency,[5],> 46 µM (inactive) and > 20.6 µM (inactive)
same,Potency,[6],> 46 µM (inactive) and > 20.6 µM (inactive)
same,Potency,[7],inactive
same,Potency,[8],inactive
same,Potency,[9],inactive
same,"activity change, negative = inhibition",[10],1.99% (inactive)
same,max response,[10]; [18],3.5%
same,max response,[10]; [19],8.95%
same,outcome,[11],inactive
same,Potency,[12],inactive
CC[C@]1(C)CC(=O)NC1=O,"activity change, negative = inhibition",[1]; at 17.2 µM (top of the series),1.25% (inactive)
same,"activity change, negative = inhibition",[1]; at 38 µM (top of the series),0.0779% (inactive)
same,Potency,[2],inactive
same,"activity change, negative = inhibition",[3]; at 17.2 µM (top of the series),5.72% (inactive)
same,"activity change, negative = inhibition",[3]; at 38 µM (top of the series),0.552% (inactive)
same,"activity, negative = inhibition",[4]; at 17.2 µM (top of the series),2.02% (inactive)
same,"activity, negative = inhibition",[4]; at 38 µM (top of the series),10.7% (inactive)
same,Potency,[5],> 46 µM (inactive) and > 20.6 µM (inactive)
same,Potency,[6],> 46 µM (inactive) and > 20.6 µM (inactive)
same,Potency,[7],inactive
same,Potency,[8],inactive
same,"activity change, negative = inhibition",[10],0.986% (inactive)
same,max response,[10]; [18],2.27%
same,max response,[10]; [19],7.01%
same,outcome,[11],inactive
same,Potency,[12],inactive
same,"activity, negative = inhibition",[13]; parasite line A,10.6% (inactive)
same,"activity, negative = inhibition",[13]; parasite line B,5.48% (inactive)
C[C@@](N)(Cc1ccc(O)c(O)c1)C(=O)O,"activity change, negative = inhibition",[1]; at 17.2 µM (top of the series),0.401% (inactive)
same,"activity change, negative = inhibition",[1]; at 38 µM (top of the series),5.17% (inactive) and -4.03% (inactive)
same,Potency,[2],inactive
same,"activity change, negative = inhibition",[3]; at 17.2 µM (top of the series),-8.05% (inactive)
same,"activity change, negative = inhibition",[3]; at 38 µM (top of the series),7.56% (inactive) and -10% (inactive)
same,"activity, negative = inhibition",[4]; at 17.2 µM (top of the series),0.151% (inactive)
same,"activity, negative = inhibition",[4]; at 38 µM (top of the series),-17.9% (inactive) and -0.208% (inactive)
same,Potency,[7],inactive
same,Potency,[8],inactive
same,Potency,[14],inactive
same,Potency,[9],inactive
same,Potency,[15],inactive
same,Potency,[16],inactive
same,outcome,[17],inactive
same,"activity change, negative = inhibition",[10],-1.42% (inactive)
same,max response,[10]; [18],6.8%
same,max response,[10]; [19],-7.65%
same,Potency,[12],inactive
CN(C)[C@@H]1C(=O)C(C(N)=O)=C(O)[C@]2(O)C(=O)C3=C(O)c4c(O)ccc(Cl)c4[C@H](O)[C@H]3C[C@@H]12,"activity change, negative = inhibition",[1]; at 17.2 µM (top of the series),-2.16% (inactive)
same,"activity change, negative = inhibition",[1]; at 38 µM (top of the series),-12.4% (inactive)
same,Potency,[2],inactive
same,"activity change, negative = inhibition",[3]; at 17.2 µM (top of the series),-15.3% (inactive)
same,"activity change, negative = inhibition",[3]; at 38 µM (top of the series),-6.38% (inactive)
same,"activity, negative = inhibition",[4]; at 17.2 µM (top of the series),-1.53% (inactive)
same,"activity, negative = inhibition",[4]; at 38 µM (top of the series),3.61% (inactive)
same,Potency,[5],> 46 µM (inactive) and > 20.6 µM (inactive)
same,Potency,[6],> 46 µM (inactive) and > 20.6 µM (inactive)
same,Potency,[7],inactive
same,Potency,[8],inactive
same,"activity change, negative = inhibition",[10],2.69% (inactive)
same,max response,[10]; [18],4.73%
same,max response,[10]; [19],8.96%
same,outcome,[11],inactive
same,Potency,[12],inactive
same,"activity, negative = inhibition",[13]; parasite line A,-26.7% (inactive)
